{"source": "PubChem BioAssay (NCATS)", "note": "Results filed as inconclusive are left out. Calls of active or inactive are those of the source. Calls come from the whole dose curve; as a rule, active = well fitted inhibition curve with a large enough effect; inconclusive = small, poorly fitted or top-dose-only effect; inactive = flat fitted curve, though single readings scatter. % is set by controls: 0 for no effect and ±100 for the full control effect."}
{"test": "P-glycoprotein substrates identified in KB-8-5-11 adenocarcinoma cell line, qHTS therapeutic library screen (AID 1346987); note: nearly all actives have a fitted effect of over 65% in size", "conditions": "KB-8-5-11 (P-gp overexpressing) viability, CellTiter-Glo, 72 h; series mostly up to 44.5 µM; activity change, negative = cytotoxicity: at the top concentration", "procedure,_shortened": "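In this qHTS, P-gp-rich KB-8-5-11 cells received library compounds across a concentration range. Viability was quantified by luminescence after 72 h at 37 degree C.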"}
{"smiles": "CC1(C)CC[C@]2(C(=O)O)CC[C@]3(C)C(=CCC4[C@@]5(C)C[C@@H](O)[C@H](O)[C@](C)(CO)C5CC[C@]43C)[C@@H]2[C@@H]1O", "note": "(some centres undefined)", "activity change, negative = cytotoxicity": "4.51% [at 17.3 µM] (inactive)"}
{"smiles": "COc1cc(/C=C/C(=O)O[C@H]2[C@H](O)[C@@H](CO)O[C@@]2(CO)O[C@H]2O[C@H](CO)[C@@H](O)[C@H](O)[C@H]2O)cc(OC)c1O", "outcome": "inactive [at 17.3 µM]"}
{"smiles": "CC1=C2CC(O)(C(C)(C)O)C(O[C@@H]3O[C@H](CO)[C@@H](O)[C@H](O)[C@H]3O)CC(C)C2CC1=O", "note": "(some centres undefined)", "outcome": "inactive [at 17.3 µM]"}
{"smiles": "CCCSc1nc(NC2CC2c2ccc(F)c(F)c2)c2nnn(C3CC(OCCO)C(O)C3O)c2n1", "note": "(centres undefined)", "activity change, negative = cytotoxicity": "0.539% (inactive)"}
{"smiles": "CC1=CCC2C(C)(C)CCCC2(C)C1CC12OC1C(O)C(CO)=CC2O", "note": "(centres undefined)", "activity change, negative = cytotoxicity": "8.9% (inactive)"}
{"smiles": "COc1cc(O)c2c(c1Cl)CC(C)OC2=O", "note": "(centres undefined)", "activity change, negative = cytotoxicity": "3.33% (inactive)"}
{"smiles": "COc1ccc2c(c1)C=C1Cn3c-2c(C2CCCCC2)c2ccc(cc23)C(=O)NS(=O)(=O)N(C)CCOCCN(C)C1=O", "activity change, negative = cytotoxicity": "-6.99% (inactive)"}
{"smiles": "COC1CC(O[C@H]2CC[C@@]3(C)C(=CC[C@]4(O)C3[C@H](O)[C@@H](O)[C@]3(C)[C@@H]([C@H](C)O)CC[C@@]34O)C2)OC(C)C1OC1CC(OC)C(OC2CC(OC)C(OC3OC(C)C(OC4OC(CO)C(O)C(O)C4O)C(OC)C3O)C(C)O2)C(C)O1", "note": "(some centres undefined)", "activity change, negative = cytotoxicity": "0.732% [at 9.29 µM] (inactive)"}
{"smiles": "CCC(C)C(=O)O[C@H]1[C@@H](O[C@H]2O[C@H](CO)[C@@H](O)[C@H](O)[C@H]2O)O[C@H](CO)[C@@H](O)[C@@H]1O", "note": "(some centres undefined)", "activity change, negative = cytotoxicity": "-7.56% [at 17.3 µM] (inactive)"}
{"smiles": "CCC(C)/C=C(C)/C=C/C1=CC2=C(Cl)C(=O)C(C)(OC(C)=O)C(=O)C2=CN1C(CC(=O)O)C(=O)O", "note": "(centres undefined)", "activity change, negative = cytotoxicity": "2.01% [at 17.3 µM] (inactive)"}
{"smiles": "O=C(/C=C/c1ccccc1)OC[C@H]1O[C@@H](OC(=O)c2cc(O)c(O)c(O)c2)[C@H](O)[C@@H](O)[C@@H]1O", "activity change, negative = cytotoxicity": "8.93% [at 17.3 µM] (inactive)"}
{"smiles": "C/C=C(\\C)C1C(C)=CC2CCC(OS(=O)(=O)O)C(C)C2C1/C=C/C=C/C(=O)O", "note": "(centres undefined)", "activity change, negative = cytotoxicity": "6.83% [at 17.3 µM] (inactive)"}
{"smiles": "COC(=O)[C@]1(Cc2ccc(O)c(CC=C(C)C)c2)OC(=O)C(O)=C1c1ccc(O)cc1", "outcome": "inactive [at 17.3 µM]"}
{"smiles": "C[C@@H]1O[C@@H](O[C@H]2[C@@H]3C=CO[C@@H](O[C@@H]4O[C@H](CO)[C@@H](O)[C@H](O)[C@H]4O)[C@@H]3[C@@]3(CO)O[C@@H]23)[C@H](O)[C@H](OC(=O)/C=C/c2ccc(O)c(O)c2)[C@H]1O", "outcome": "inactive [at 17.3 µM]"}
